According to ChEMBL document CHEMBL1961873, “Compounds: GSK PKIS; Assays: Nanosyn kinase panel” (2012):

Target: Serine/threonine-protein kinase pim-3 (Homo sapiens) (UniProt Q86V86)
Settings: at 0.1 µM

| SMILES | inhibition [%] |
| --- | --- |
| COc1cc(C=NNc2ncnc3c2cnn3Cc2ccccc2)ccc1O | 1.07 |
| CCn1c(-c2nonc2N)nc2c(C#CCN)ncc(OCCCN)c21 | 9.18 |
| CCn1c(-c2nonc2N)nc2c(C#CC(C)(C)O)nc(O[C@@H](CN)c3ccccc3)cc21 | 4.66 |
| NS(=O)(=O)c1ccc(N/C=C2\C(=O)Nc3ccc4ncsc4c32)cc1 | 0.54 |
| NC(=O)c1sc(-n2cnc3cc(C(F)(F)F)ccc32)cc1OCc1ccccc1Br | 1.55 |
| Cc1cc(-c2ccco2)cc(C)c1/C=C/c1cncc(-c2nn[nH]n2)c1 | 0.12 |
| Nc1nonc1-c1nc2cnccc2n1C1CCCCC1 | 11.4 |
| COc1cccc(-n2ncc3c(N/N=C/c4ccncc4)ncnc32)c1 | 0.83 |
| COc1cc2c(cc1Nc1nc(Nc3ccsc3C(N)=O)c3cc[nH]c3n1)N(C(=O)CN(C)C)CCC2 | 6.22 |
| CCn1c(-c2nonc2N)nc2c(C#CC(C)(C)O)ncc(OC[C@@H]3CCCN3)c21 | 1.81 |
| CCn1c(-c2nonc2N)nc2c(C#CC(C)(C)O)ncc(OCC3CCNCC3)c21 | 3.02 |
| COc1cccc(COc2cc(-n3cnc4ccccc43)sc2C(N)=O)c1 | 0.12 |
| Fc1ccc(-c2ncn(C3CCNCC3)c2-c2ccnc(Oc3ccccc3)n2)cc1 | -0.25 |
| NS(=O)(=O)c1ccc(-c2ccc3c(NC(=O)C4CC4)n[nH]c3c2)cc1 | -0.26 |

Target: Serine/threonine-protein kinase pim-3 (Homo sapiens) (UniProt Q86V86)
Settings: at 1 µM

| SMILES | inhibition [%] |
| --- | --- |
| COc1cc(C=NNc2ncnc3c2cnn3Cc2ccccc2)ccc1O | 5.08 |
| CCn1c(-c2nonc2N)nc2c(C#CCN)ncc(OCCCN)c21 | 33 |
| CCn1c(-c2nonc2N)nc2c(C#CC(C)(C)O)nc(O[C@@H](CN)c3ccccc3)cc21 | 39 |
| NS(=O)(=O)c1ccc(N/C=C2\C(=O)Nc3ccc4ncsc4c32)cc1 | 4.12 |
| NC(=O)c1sc(-n2cnc3cc(C(F)(F)F)ccc32)cc1OCc1ccccc1Br | 2.84 |
| Cc1cc(-c2ccco2)cc(C)c1/C=C/c1cncc(-c2nn[nH]n2)c1 | 1.83 |
| Nc1nonc1-c1nc2cnccc2n1C1CCCCC1 | 56.9 |
| COc1cccc(-n2ncc3c(N/N=C/c4ccncc4)ncnc32)c1 | 4.38 |
| COc1cc2c(cc1Nc1nc(Nc3ccsc3C(N)=O)c3cc[nH]c3n1)N(C(=O)CN(C)C)CCC2 | 38.3 |
| CCn1c(-c2nonc2N)nc2c(C#CC(C)(C)O)ncc(OC[C@@H]3CCCN3)c21 | 10.1 |
| CCn1c(-c2nonc2N)nc2c(C#CC(C)(C)O)ncc(OCC3CCNCC3)c21 | 21 |
| COc1cccc(COc2cc(-n3cnc4ccccc43)sc2C(N)=O)c1 | 0.33 |
| Fc1ccc(-c2ncn(C3CCNCC3)c2-c2ccnc(Oc3ccccc3)n2)cc1 | -0.02 |
| NS(=O)(=O)c1ccc(-c2ccc3c(NC(=O)C4CC4)n[nH]c3c2)cc1 | -1.81 |
